Among the test systems are DU-145 prostate; K-562 leukemia; MALME-3M melanoma; MDA-MB-231 breast; RXF 393 renal; SF-268 CNS; SF-295 CNS; SF-539 CNS; UACC-257 melanoma; M14 melanoma; HCT-15 colon; HT29 colon; SNB-75 CNS; SNB-19 CNS; U251 CNS; PC-3 prostate; UACC-62 melanoma; LOX IMVI melanoma; SK-MEL-28 melanoma; SK-MEL-5 melanoma.
Holding throughout (test): NCI-60 one-dose screen, 48 h (100 = growth as untreated, 0 = no growth, -100 = all killed)
Holding throughout (conditions): 10 µM unless noted

The panel holds about 83,000 compounds, 20% with a hit somewhere; the sample as a whole holds those more often.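 Compound tested at a single concentration for 48 hours in 96-well plates; a percent growth value below 10 was scored as active.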 A number with no mark means an inactive call. Activity calls are given as the source filed them.

Turning to `Oc1ccc(-c2nnc3c4[nH]ccc4ncn23)cc1`, the growth was 97.2% in the assay on DU-145 prostate; 98.4% in the assay with K-562 leukemia; 94.5% in the assay on MALME-3M melanoma; 92% in the assay with MDA-MB-231 breast; 113% in the assay with RXF 393 renal; 103% with SF-268 CNS. Moreover, the growth with SF-295 CNS is 101%; with SF-539 CNS, 101%; with UACC-257 melanoma, 117%; in the assay on M14 melanoma it was 104%; in the assay on HCT-15 colon it was 110%; in the assay with HT29 colon, 98.3%. For the same compound, the growth is 78.8% in the assay on SNB-75 CNS; 98.9% in the assay on SNB-19 CNS; 102% in the assay with U251 CNS; 94.3% in the assay with PC-3 prostate; 95.2% in the assay with UACC-62 melanoma; 89.9% in the assay on LOX IMVI melanoma. Moreover, the growth in the assay on SK-MEL-28 melanoma is 102%.

Take `Nc1c(C(=O)Nc2ccccc2)sc2nc3c(cc12)C(=O)CCC3`: the growth was 0.618% (active) with DU-145 prostate; 17.1% in the assay on K-562 leukemia; 76.2% in the assay with MALME-3M melanoma; 52.1% in the assay with MDA-MB-231 breast; -9.9% (active) with RXF 393 renal; 53.4% with SF-268 CNS. The growth in the assay with SF-295 CNS is -12.4% (active); in the assay with SF-539 CNS, 0.845% (active); with UACC-257 melanoma, 52.8%; with M14 melanoma, 1.11% (active); in the assay on HCT-15 colon, 27.2%; in the assay with HT29 colon, 4.34% (active). The growth in the assay on SNB-75 CNS is 12.4%; in the assay on SNB-19 CNS, 36.1%; with U251 CNS it was 25.7%; in the assay on PC-3 prostate, 21.6%; with UACC-62 melanoma, 44.1%; with LOX IMVI melanoma, 51.2%.

Turning to `CCN(CC)CC(=O)Nc1c(C)cc(C(=O)NN)cc1C`, the growth is 96.8% with DU-145 prostate; 94.9% in the assay on K-562 leukemia; 73.9% in the assay with MALME-3M melanoma; 103% in the assay with MDA-MB-231 breast; 110% in the assay on RXF 393 renal; 93.9% in the assay with SF-268 CNS. The growth was 105% with SF-295 CNS; 100% in the assay with SF-539 CNS; 100% with UACC-257 melanoma; 96.2% with M14 melanoma; 103% with HCT-15 colon; 96.1% in the assay on HT29 colon. Also, the growth in the assay with SNB-75 CNS was 84.9%; in the assay with SNB-19 CNS, 97.3%; in the assay with U251 CNS, 97.5%; with PC-3 prostate, 101%; in the assay with SK-MEL-5 melanoma, 102%; in the assay with UACC-62 melanoma, 97.6%. The growth in the assay on LOX IMVI melanoma was 94.3%; in the assay on SK-MEL-28 melanoma, 106%.

On to `CCN(CC)CC(=O)Nc1c(C)ccc(N)c1C`, for which the growth was 107% in the assay with DU-145 prostate; 128% in the assay on K-562 leukemia; 90.5% in the assay with MALME-3M melanoma; 107% in the assay with MDA-MB-231 breast; 116% with RXF 393 renal; 102% in the assay with SF-268 CNS. In addition, the growth is 97% in the assay with SF-295 CNS; 99.6% with SF-539 CNS; 105% with UACC-257 melanoma; 101% with M14 melanoma; 97.1% in the assay on HCT-15 colon; 91.7% in the assay on HT29 colon. In addition, the growth was 91.7% in the assay on SNB-75 CNS; 100% in the assay with SNB-19 CNS; 96.1% in the assay on U251 CNS; 97.5% with PC-3 prostate; 99.6% in the assay on SK-MEL-5 melanoma; 97.6% in the assay with UACC-62 melanoma. The growth was 96.4% with LOX IMVI melanoma and 107% with SK-MEL-28 melanoma.

As to `Cc1ccc([C@H]2c3[nH]c4ccccc4c3C[C@H]3C(=O)N(CCCCCCC(=O)NO)CC(=O)N23)cc1`, the growth is 60.5% in the assay with DU-145 prostate; 20.2% with K-562 leukemia; 19.5% in the assay on MALME-3M melanoma; 44.4% in the assay on MDA-MB-231 breast; 51.5% in the assay with RXF 393 renal; 68.6% with SF-268 CNS. For the same compound, the growth in the assay with SF-295 CNS was 67.4%; in the assay with SF-539 CNS it was 52.6%; in the assay on UACC-257 melanoma, 50.5%; in the assay on M14 melanoma, 43.6%; in the assay with HCT-15 colon, 102%; in the assay with HT29 colon, 37.2%. The growth with SNB-75 CNS was -7.38% (active); in the assay on SNB-19 CNS it was 52.5%; in the assay with U251 CNS, 50.7%; with PC-3 prostate it was 44.3%; in the assay on UACC-62 melanoma, 24.1%; in the assay with LOX IMVI melanoma it was -37.2% (active). The growth with SK-MEL-28 melanoma was 37.5%.

Consider `Cc1ccc(C)c2c1SC1=NNC(Oc3ccc(Cl)cc3)=C(C#N)C(=N)N12`, for which the growth with DU-145 prostate is 112%; in the assay on K-562 leukemia, 95.1%; in the assay with MALME-3M melanoma, 123%; with MDA-MB-231 breast it was 99.6%; in the assay with RXF 393 renal, 118%; in the assay with SF-268 CNS, 113%. For the same compound, the growth in the assay with SF-295 CNS was 93.7%; with SF-539 CNS it was 103%; in the assay with UACC-257 melanoma it was 101%; in the assay on M14 melanoma, 107%; with HCT-15 colon, 104%; with HT29 colon, 103%. The growth is 92.2% with SNB-75 CNS; 110% in the assay with SNB-19 CNS; 98.4% in the assay with U251 CNS; 85% in the assay with PC-3 prostate; 93.5% with SK-MEL-5 melanoma; 97.1% with UACC-62 melanoma. Also, the growth with LOX IMVI melanoma is 99.7%; with SK-MEL-28 melanoma, 107%.

For the compound `O=C(/C=C/c1ccccc1Br)c1cccc(OCCCCOc2cccc(C(=O)/C=C/c3ccccc3Br)c2)c1`, the growth is 104% in the assay with DU-145 prostate; 94.6% in the assay on K-562 leukemia; 99.6% in the assay with MALME-3M melanoma; 104% in the assay with MDA-MB-231 breast; 96.9% with RXF 393 renal; 101% in the assay with SF-268 CNS. The growth with SF-295 CNS was 95.5%; with SF-539 CNS, 102%; in the assay with UACC-257 melanoma it was 94.1%; in the assay on M14 melanoma, 88%; in the assay with HCT-15 colon, 81.6%; in the assay with HT29 colon it was 89.3%. Moreover, the growth is 79.7% with SNB-75 CNS; 90.8% in the assay with SNB-19 CNS; 77% in the assay with U251 CNS; 92% in the assay with PC-3 prostate; 98.7% with SK-MEL-5 melanoma; 78.8% in the assay with UACC-62 melanoma. The growth in the assay on LOX IMVI melanoma is 86.4%; in the assay with SK-MEL-28 melanoma, 102%.

As for `Nc1c(C(=O)C[C@@H](N)CO)ccc2c1C(=O)CCO2`, the growth in the assay on DU-145 prostate is 42.9%; in the assay on K-562 leukemia, 33.4%; in the assay with MALME-3M melanoma, 48.2%; in the assay with MDA-MB-231 breast it was 61%; in the assay on RXF 393 renal, 90.7%; in the assay with SF-268 CNS it was 43.6%. Moreover, the growth is 48.3% in the assay with SF-295 CNS; 41.3% in the assay with SF-539 CNS; 65.4% with UACC-257 melanoma; 48.6% in the assay with M14 melanoma; 6.97% (active) with HCT-15 colon; -3.16% (active) in the assay on HT29 colon. Also, the growth in the assay on SNB-75 CNS was 86.2%; in the assay with SNB-19 CNS, 27.4%; in the assay on U251 CNS, 16.7%; in the assay on PC-3 prostate, 57%; in the assay on SK-MEL-5 melanoma it was 60.8%; in the assay with UACC-62 melanoma, 30.5%. The growth in the assay with LOX IMVI melanoma is -61.7% (active); in the assay on SK-MEL-28 melanoma, 39.1%.

The values above are taken from PubChem BioAssay (NCI).
